# In the library only some 10% were active in any assay of this set; here they are far more common.
# BAZ2B inh: inhibitors of human BAZ2B bromodomain. Potency, µM (titrated, usually from 114 µM), for inactives: at the highest dose activity change, negative = inhibition, usual class: inhibitors. AID 504333. AlphaScreen BAZ2B-H3K14Ac peptide displacement. 360,000 compounds, 4.4% hits. Q9UIF8; note: % is set by controls: 0 for no effect and ±100 for the full control effect; nearly all actives have a fitted effect of over 60% in size
#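 AlphaScreen displacement of biotin-H3(5-23)K14Ac peptide (50 nM final) from BAZ2B (50 nM final) in PBS pH 7.4, 0.01% Tween-20; complex preformed 30 min RT, then compounds (top 110 uM) 30 min RT, beads 20 min dark.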
# G9a inh: G9a (human) methyltransferase inhibition | G9a H3K9 monomethylation, AlphaScreen, 2 h | AID 504332 | Q96KQ7 | Potency, µM (series often up to 102 µM), without a hit: at the highest dose activity, negative = inhibition, usual class: inhibitors | 350,000 compounds, 8.8% hits; note: % is set by controls: 0 for no effect and ±100 for the full control effect; nearly all actives have a fitted effect of over 75% in size
# Target sequence (Q96KQ7 913-1193 limits assumed): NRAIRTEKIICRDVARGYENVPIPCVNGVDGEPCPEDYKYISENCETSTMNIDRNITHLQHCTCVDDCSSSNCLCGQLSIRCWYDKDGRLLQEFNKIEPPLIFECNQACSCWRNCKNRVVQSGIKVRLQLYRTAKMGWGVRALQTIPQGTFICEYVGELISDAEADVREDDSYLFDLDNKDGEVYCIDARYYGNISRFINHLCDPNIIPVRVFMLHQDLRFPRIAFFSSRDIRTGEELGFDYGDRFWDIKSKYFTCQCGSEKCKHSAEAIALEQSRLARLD
#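 Readings reflect AlphaScreen signal from monomethyl-H3K9 antibody detection. HMT at 20 nM; substrate b-H3K9 500 nM; cofactor SAM 20 uM; 2 h RT reaction; compounds tested as titrations in qHTS with 15 min preincubation.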
# HP1b binding inh: HP1-beta chromodomain-methylated histone interaction inhibition; 390,000 compounds, 0.56% hits; AlphaScreen HP1-beta / biotin-H3K9me3 peptide binding; P83916; Potency, µM (series often up to 114 µM), without a hit: at the highest dose activity change, negative = inhibition, usual class: inhibitors; AID 540317; note: nearly all actives have a fitted effect of over 70% in size
# Target sequence (P83916 whole entry, looked up): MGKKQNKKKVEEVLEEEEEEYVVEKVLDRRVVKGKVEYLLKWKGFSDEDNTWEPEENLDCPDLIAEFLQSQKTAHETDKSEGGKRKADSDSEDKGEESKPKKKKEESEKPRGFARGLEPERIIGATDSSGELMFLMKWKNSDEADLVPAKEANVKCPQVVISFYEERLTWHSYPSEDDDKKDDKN
#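 AlphaScreen: HP1-beta (50 nM) preformed 30 min with biotin-H3(1-18)K9me3 peptide (50 nM) in PBS pH 7.4, 0.01% Tween-20. Compound added for 30 min at RT, then streptavidin donor/nickel chelate acceptor beads (10 ug/mL) for 30 min.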
# JMJD2A Tudor inh: inhibitors of human JMJD2A Tudor domain; O75164; AlphaScreen JMJD2A-Tudor / H3K4me3 peptide binding; Potency, µM (highest dose often 114 µM), for the others: at the top dose activity change, negative = inhibition, most hits filed as inhibitors; 390,000 compounds, 4.4% hits; AID 504339; note: % is set by controls: 0 for no effect and ±100 for the full control effect; nearly all actives have a fitted effect of over 50% in size
# GLS inhibitor: glutaminase GLS (human) inhibition | O94925 | GLS enzymatic activity, qHTS titration | Potency, µM (doses to about 45.5 µM), for inactives: top-dose activity change, negative = inhibition, most hits filed as inhibitors | 410,000 compounds, 0.21% hits | AID 624170; note: % is set by controls: 0 for no effect and ±100 for the full control effect
#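 hKGA in 45 mM KH2PO4 pH 8.2, 0.02% Tween-20 with pin-transferred compounds; 1 mM L-glutamine (stock) plus glutamate oxidase/HRP/Amplex Red coupling added. Fluorescence read initially and after 30 min at RT.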
# The depositor's hits bear a star; u = inconclusive; x = not tested or not shown; [ ] = dose if it differs, or a comment. Calls come from the whole dose curve; as a rule, active = well fitted curve in the direction sought with a large enough effect; inconclusive = small, poorly fitted or top-dose-only effect, or another doubt; inactive = no such curve, though single readings can be large; an effect the other way counts as inactive or inconclusive. Potency is the fitted concentration of half-maximal effect.
SMILES,BAZ2B inh,G9a inh,HP1b binding inh,JMJD2A Tudor inh,GLS inhibitor
OCC[C@H]1C[C@H](O)[C@@H](O)[C@]2(Cc3ccccc3O2)O1,11%,-1%[12.7 µM],44%,-4%,-3%
CCC(Sc1nc2nccnc2c(=O)n1Cc1ccc(OC)cc1)C(=O)NC1CCCCC1 (stereo not drawn),-11%,11%[59 µM],35%,6%,-3%
COC(=O)C(N)Cc1ccc(OC)c([N+](=O)[O-])c1 (stereo not drawn),0%,x,22%,-10%,-11%
CCOC(=O)N1C2=NC(C(=O)OC)=C(C(=O)OC)[C@@H]3N(Cc4ccccc4)c4ccccc4[C@]23C[C@H]1C(=O)OC,x,x,20%,-28%,3%
CCOC(=O)c1ccc(NC2c3ncccc3C(=O)N2Cc2ccc(F)cc2)cc1 (stereo not drawn),u,-11%[59 µM],34%,-20%,-5%
CCN(c1ccccc1)S(=O)(=O)c1cc(C(=O)O)ccc1C,50µM*,1%[0.501 µM],8%,-24%,6%
CCCCN(CCCC)C(=S)N/N=C/c1c(C)[nH]n(-c2ccccc2)c1=O,10µM*,u,3%,79µM*,3%
CSCCC(NC(=O)c1ccc(Cl)cc1Cl)C(=O)NCC(c1cccs1)N(C)C (stereo not drawn),x,x,13%,-28%,0%
O=C(O)[C@H](Cc1ccccc1)NC(=O)N1CCCCCC1,7%,12%,32%,5%,-8%
CCc1ccc(C(O)c2ncc(-c3cccc4ccccc34)[nH]2)cc1 (stereo not drawn),x,x,x,x,1%
COc1ccc(OC)c2[nH]c(=O)c(CCNC(=S)NC(C)(C)C)cc12,x,-43%,4%,-27%,14%
Cc1cccc(-n2c(-c3ccncc3)n[nH]c2=S)c1C,-13%,x,11%,13µM*,-2%
CC1(C(=O)NCCCN2CCCC2=O)CCN1CCc1ccccc1 (stereo not drawn),x,x,x,x,-12%
CN(O)/C=N/C(=S)Nc1ccc(Cl)cc1Cl,u,3.5µM*,9%,-22%,7%
Cc1ccc(C(C)C)cc1OCC(=O)NCCCn1ccnc1,x,x,39%,-23%,-5%
CC(C)(C)c1ccc(OCCCCCCN2CCNCC2)cc1,x,x,-10%,-24%,0%
O=[N+]([O-])c1ccc(O)c(/C=N/Nc2ccccn2)c1,4.5µM*,-15%,23%,u,21%
Cc1cc(Nc2ccc(O)cc2)ccc1N,6.3µM*,-2%[0.501 µM],11µM*,u,x
Cc1ccc(-n2[nH]c(C)c(/C=N/NC(=O)c3ccc(O)cc3O)c2=O)cc1,28µM*,-13%,22%,32µM*,-5%
COc1ccc(NC(=O)c2cc(-c3ccccc3)nc3c2cnn3C(C)C)cc1,-3%,22%[2.33 µM],u,79µM*,-13%
Clc1ccc(-c2ccc(C=Nc3ccc(N4CCOCC4)cc3)o2)c(Cl)c1,-21%,35µM*,-4%,u,34%
CC(C)c1ccc(NC(=O)CCNS(=O)(=O)c2ccc3c(c2)oc(=O)n3C)cc1,-5%,5%[59 µM],58%,-4%,-7%
O=C(c1ccc(-c2cccc(Cl)c2)o1)N1CCN(c2ccc([N+](=O)[O-])cc2)CC1,0%,4%[59 µM],-9%,40µM*,-29%
O=C(NS(=O)(=O)c1ccccc1Cl)c1ccc[nH]1,-9%,79µM*,x,x,x
NS(=O)(=O)c1ccc(CNC(=O)c2csc3c2CCCC3)cc1,-13%,20µM*,15%,-3%,-10%
c1ccc(Cc2nnc3sc(-c4cccs4)nn23)cc1,11%,2.2µM*,-28%,-16%,u

# Assay outcomes: PubChem, National Center for Advancing Translational Sciences (NCATS)
